Earlier results in PubChem BioAssay AID977611.
The campaign covered roughly 3,900 compounds. About 3,900 (100%) were called active. No cut-off is given here; in the data, nearly all actives have Kd up to about 4200 µM. So high a share suggests a set chosen from earlier hits. Some of the results follow. Where a SMILES comes first, the peptide text is derived from it. Non-standard residues stand in square brackets, D forms with d. Square brackets hold non-standard residues; d marks the D form. Residues, ends and D or L forms follow the SMILES beside them. Peptide text beside a SMILES is read from it. [ ]: non-standard residue; d: D form. ξ: configuration not given here. *: point of attachment. X1 = O=C(O)c1cc(NC(=S)*)ccc1-c1c2ccc(=O)cc-2oc2cc(O)ccc12; Phe(3,4-Cl2) = N[C@@H](Cc1ccc(Cl)c(Cl)c1)C(=O)O; Orn(CH(NH2)2) = NC(N)NCCC[C@H](N)C(=O)O; ΔPro = O=C(O)[C@@H]1C=CCN1; Nva = CCC[C@H](N)C(=O)O; ξE = NC(CCC(=O)O)C(=O)O; Abu = CC[C@H](N)C(=O)O; Ahx = NCCCCCC(=O)O

Test: PubChem AID 977611
Conditions: PDB protein-ligand complexes, literature Kd

Compound: CN(C)S(=O)(=O)c1ccsc1
- Kd (protein: Pantothenate synthetase (T2A, E77G mutation), PDB entry 4efk): 3200 µM (active)
- Kd (protein: Pantothenate synthetase (T2A, E77G mutation), PDB entry 4g5y): 1700 µM (active)

Compound: CC1(C)NC(N)NC(N)N1c1ccc(Cl)cc1 (stereo not given)
- Kd (protein: Dihydrofolate reductase, PDB entry 4kne): 1.26 µM (active)

Compound: CC(=O)NCCCCNc1ncnc2c1ncn2[C@@H]1O[C@H](CN(CCCNC(=O)Nc2ccc(C(C)(C)C)cc2)C(C)C)[C@@H](O)[C@H]1O
- Kd (protein: Histone-lysine N-methyltransferase, H3 lysine-79 specific DOT1L, PDB entry 4wvl): 0.131 µM (active)

Compound: CCCCC/C=C\C\C=C/C=C/C=C/C[C@@H](O)CCCC(=O)O
- Kd (protein: Tablysin 15, PDB entry 3u3u): 0.133 µM (active)

Compound: CC[C@H](N)C(=O)N[C@H](C(=O)N[C@@H](Cc1ccccc1)C(=O)N[C@@H](CO)C(=O)N[C@@H](CC(=O)O)C(=O)N[C@@H](CC(C)C)C(=O)N[C@@H](Cc1c[nH]c2ccccc12)C(=O)N[C@@H](CCCCN)C(=O)N[C@@H](CC(C)C)C(=O)N[C@@H](CC(C)C)C(=O)N1CCC[C@H]1C(=O)O)[C@@H](C)O (H-[Abu]TFSDLWKLLP-OH)
- Kd (protein: native Mdm4 protein, PDB entry 2z5s): 2.2 µM (active)

Compound: C[C@H](NC(=O)[C@H](CCCNC(N)N)NC(=O)[C@@H](N)CCCCN)C(=O)N[C@@H](CO)C(=O)N[C@@H](CCCNC(N)N)C(=O)N[C@@H](Cc1c[nH]c2ccccc12)C(=O)N[C@@H](CC(=O)O)C(=O)N[C@@H](CCC(=O)O)C(=O)N[C@H](C(=O)N1CCC[C@H]1C(=O)O)[C@@H](C)O (H-K[Orn(CH(NH2)2)]AS[Orn(CH(NH2)2)]WDETP-OH)
- Kd (protein: Splicing factor 45(SPF45-UHM), PDB entry 2peh): 1.1 µM (active)

Compound: CC(C)C[C@H](NC(=O)[C@H](CC(=O)O)NC(=O)[C@H](CO)NC(=O)[C@H](Cc1ccccc1)NC(=O)[C@@H](NC(=O)[C@@H](N)CCC(=O)O)[C@@H](C)O)C(=O)N[C@@H](Cc1c[nH]c2ccccc12)C(=O)N[C@@H](CCCCN)C(=O)N[C@@H](CC(C)C)C(=O)N[C@@H](CC(C)C)C(=O)N1CCC[C@H]1C(=O)O
- Kd (protein: E3 ubiquitin-protein ligase Mdm2 (E69A, K70A mutation), PDB entry 4hfz): 1.9 µM (active)
- Kd (protein: human-mimic Mdm4 protein, PDB entry 2z5t): 2.4 µM (active)

Compound: C[C@H](N)C(=O)N[C@@H](CO)C(=O)N[C@@H](CCCN=C(N)N)C(=O)N[C@@H](Cc1c[nH]c2ccccc12)C(=O)N[C@@H](CC(=O)O)C(=O)N[C@@H](CCC(=O)O)C(=O)N[C@H](C(=O)N1CCC[C@H]1C(=O)O)[C@@H](C)O (H-ASRWDETP-OH)
- Kd (protein: RNA-binding protein 39 CAPER-alpha, PDB entry 4oz1): 2.4 µM (active)

Compound: CCC[C@H](NC(=O)[C@H](Cc1c[nH]c2ccccc12)NC(=O)[C@H](CC(C)C)NC(=O)[C@H](CC(=O)O)NC(=O)[C@H](CO)NC(=O)[C@H](Cc1ccccc1)NC(=O)[C@@H](NC(=O)C(N)CCC(=O)O)[C@@H](C)O)C(=O)N[C@@H](CC(C)C)C(=O)N[C@@H](CC(C)C)C(=O)N1CCC[C@H]1C(=O)N[C@@H](CCC(=O)O)C(=O)O (stereo not given in full) (H-[ξE]TFSDLW[Nva]LLPE-OH)
- Kd (protein: Mdm4 protein, PDB entry 3dab): 0.21 µM (active)

Compound: CC[C@H](C)[C@H](NC(=O)[C@H](CCC(=O)O)NC(=O)[C@H](CO)NC(=O)[C@@H](N)CCCNC(N)N)C(=O)N[C@H](C(=O)N[C@@H](CO)C(=O)N[C@H](C(=O)N[C@@H](C)C(=O)N1CC=C[C@H]1C(=O)N[C@@H](CO)C(=O)N[C@@H](CO)C(=O)N[C@@H](Cc1c[nH]c2ccccc12)C(=O)N[C@H](C(=O)N[C@H](C(=O)N1CCC[C@H]1C(=O)NCC(=O)N1CCC[C@H]1C(=O)O)C(C)C)C(C)C)[C@@H](C)O)[C@@H](C)CC (H-[Orn(CH(NH2)2)]SEIISTA[ΔPro]SSWVVPGP-OH)
- Kd (protein: B-cell lymphoma 6 protein, PDB entry 3bim): 1.32 µM (active)

Compound: NCc1cccc2c1OCCCO2
- Kd (protein: CATIONIC TRYPSIN, PDB entry 4ab8): 136 µM (active)

Compound: NC(=O)Nc1cn(-c2cccc3ccccc23)nc1C(N)=O
- Kd (protein: Tyrosine-protein kinase ITK/TSK kinase domain, PDB entry 4m0y): 0.35 µM (active)

Compound: CCCOc1ccc2cccc(-n3cc(NC(N)=O)c(C(N)=O)n3)c2c1
- Kd (protein: Tyrosine-protein kinase ITK/TSK kinase domain, PDB entry 4m13): 0.2 µM (active)

Compound: COc1ccc2cccc(-n3cc(NC(N)=O)c(C(N)=O)n3)c2c1
- Kd (protein: Tyrosine-protein kinase ITK/TSK kinase domain, PDB entry 4m0z): 6.4 µM (active)

Compound: CCOc1ccc2cccc(-n3cc(NC(N)=O)c(C(N)=O)n3)c2c1
- Kd (protein: Tyrosine-protein kinase ITK/TSK kinase domain, PDB entry 4m12): 0.9 µM (active)

Compound: CC(C)Oc1ccc2cccc(-n3cc(NC(N)=O)c(C(N)=O)n3)c2c1
- Kd (protein: Tyrosine-protein kinase ITK/TSK kinase domain, PDB entry 4m14): 0.2 µM (active)

Compound: CC(C)C[C@H](NC(=O)[C@H](C)N)C(=O)N[C@@H](CCCCN)C(=O)N[C@@H](CCCNC(N)N)C(=O)N[C@@H](CCCNC(N)N)C(=O)N[C@@H](CC(N)=O)C(=O)N[C@H](C(=O)O)C(C)C (HELM PEPTIDE1{A.L.K.[NC(N)NCCC[C@H](N[*:1])C(=O)[*:2]].[NC(N)NCCC[C@H](N[*:1])C(=O)[*:2]].N.V}$$$$V2.0)
- Kd (protein: Importin-?, PDB entry 1iq1): 0.035 µM (active)

Compound: H-AAKKLV-OH
- Kd (protein: Coatomer subunit beta', PDB entry 4j73): 27.7 µM (active)

Compound: CC(C)C[C@H](NC(=O)[C@H](CCCCN)NC(=O)[C@H](CCCNC(N)N)NC(=O)[C@H](C)N)C(=O)N[C@@H](CC(=O)O)C(=O)O (H-A[Orn(CH(NH2)2)]KLD-OH)
- Kd (protein: Coatomer subunit beta', PDB entry 4j84): 20.4 µM (active)

Compound: S=CNc1ccc2oc(C3=NCCN3)cc2c1
- Kd (protein: Chitinase A, PDB entry 3ary): 1 µM (active)
- Kd (protein: Chitinase A, PDB entry 3arz): 1 µM (active)

Compound: CN(C)CCOc1ccc(-c2nc(-c3ccc4c(c3)CC/C4=N/O)c(-c3ccncc3)[nH]2)cc1
- Kd (protein: B-Raf kinase domain, PDB entry 2fb8): 0.00016 µM (active)

Compound: O=S(=O)(c1ccc(O)cc1O)n1cc2cc(O)cc(O)c2c1
- Kd (PDB entry 4mpn): 0.239 µM (active)

Compound: O=C(c1ccc(O)cc1O)n1cc2ccccc2c1
- Kd (PDB entry 4mp7): 1.83 µM (active)

Compound: O=S(=O)(c1ccc(O)cc1O)n1cc2ccccc2c1
- Kd (PDB entry 4mpc): 0.711 µM (active)

Compound: CC(C)C[C@H](NC(=O)[C@H](C)NC(=O)[C@H](Cc1ccc(Cl)c(Cl)c1)NC(=O)[C@H](Cc1c[nH]c2ccccc12)NC(=O)[C@H](CCC(=O)O)NC(=O)[C@H](CCC(=O)O)NC(=O)[C@H](CC(C)C)NC(=O)[C@H](CC(=O)O)NC(=O)[C@H](CC(=O)O)NC(=O)[C@H](C)NC(=O)[C@@H](NC(=O)[C@H](Cc1ccccc1)NC(=O)[C@H](CC(=O)O)NC(=O)CCCCCNC(=S)Nc1ccc(-c2c3ccc(=O)cc-3oc3cc(O)ccc23)c(C(=O)O)c1)[C@@H](C)O)C(N)=O ({X1-Ahx}-DFTADDLEEW[Phe(3,4-Cl2)]AL-NH2)
- Kd (protein: Replication protein A 70 kDa DNA-binding subunit, PDB entry 4nb3): 0.022 µM (active)

Compound: CSCC[C@H](NC(=O)[C@H](CC(C)C)NC(=O)[C@H](Cc1ccccc1)NC(=O)[C@H](CC(=O)O)NC(=O)[C@H](Cc1ccc(O)cc1)NC(=O)[C@H](Cc1c[nH]c2ccccc12)NC(=O)[C@@H](NC(=O)[C@@H](NC(=O)[C@H](CCCNC(N)N)NC(=O)[C@@H](N)CO)C(C)C)[C@@H](C)O)C(=O)N[C@@H](CCC(=O)O)C(=O)N[C@@H](CC(=O)O)C(=O)O (H-S[Orn(CH(NH2)2)]VTWYDFLMED-OH)
- Kd (protein: Guanine nucleotide-binding protein G, PDB entry 1y3a): 3.9 µM (active)

Compound: CC(C)C[C@H](NC(=O)[C@H](CCC(=O)O)NC(=O)[C@H](CO)NC(=O)[C@H](CC(=O)O)NC(=O)[C@H](CO)NC(=O)[C@H](CC(=O)O)NC(=O)[C@H](CCC(=O)O)NC(=O)[C@H](CCC(N)=O)NC(=O)[C@H](CO)NC(=O)CN)C(=O)N[C@@H](CCC(=O)O)C(=O)N[C@@H](CCC(N)=O)C(=O)N[C@@H](Cc1ccc(O)cc1)C(=O)N[C@@H](Cc1ccccc1)C(=O)N[C@H](C(=O)N[C@@H](C)C(=O)N[C@@H](CCCNC(N)N)C(=O)N[C@@H](Cc1c[nH]c2ccccc12)C(=O)O)[C@@H](C)O (H-GSQEDSDSELEQYFTA[Orn(CH(NH2)2)]W-OH)
- Kd (protein: DAXX N-Terminal Helical Bundle Domain (55-144), PDB entry 2kzu): 60 µM (active)
